According to PubChem BioAssay:
The source made the active and inactive calls. Unless noted, no rule for the calls is given here.

Tests used:
[1] = compounds binding Alexa647 anti-His antibody – biochemical, small-molecule microarray, 635 nm fluorescence, artefact control for SMM control protein annotation, primary screen (AID 1128); settings: higher = more signal;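 also: score merges feature fluorescence with signal-to-noise for each printed compound spot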
[2] = system: Human papillomavirus type 1a E7 protein (residues 1-88); test: HPV1a E7 small-molecule binders, primary screen, biochemical, small-molecule microarray, residues 1-88, 635 nm (AID 1129); settings: small-molecule microarray binding, fluorescence 635 nm; higher = more signal
[3] = target: Focal adhesion kinase 1 (Homo sapiens) (UniProt Q05397); test: PTK2 protein binding on printed compound slides – biochemical, small-molecule microarray, 635/667 nm fluorescence, BSA, DTT, primary screen (AID 1130); settings: 635 nm fluorescence, higher = more signal;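 also: composite of spot emission at 667 nm and signal to noise over triplicate slides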
[4] = system: Fibrinogen (Alexa647-labelled); test: Alexa647-fibrinogen binding to printed small molecules – biochemical, small-molecule microarray, 635/667 nm fluorescence, artefact control for SMM control-protein annotation, profiling panel (AID 1131); settings: fibrinogen-A647 binding fluorescence, higher = more signal;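 also: z-score merges 667 nm fluorescence with per-spot signal-to-noise over triplicate slides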
[5] = target: Follistatin (Homo sapiens) (UniProt P19883); test: FST protein binding to printed compounds – biochemical, small-molecule microarray, 635/667 nm fluorescence, primary screen (AID 1132); settings: 635 nm fluorescence, higher = more signal
[6] = target: Fibroblast growth factor 2 (Homo sapiens) (UniProt P09038); test: basic fibroblast growth factor binding to printed compounds – biochemical, small-molecule microarray, 635/667 nm fluorescence, primary screen (AID 1133); settings: FGF2, fluorescence 635/667, higher = more signal
[7] = JC-1 mitochondrial potential readout, lung cancer cells – cell-based, A549, JC-1 fluorescence, basal, 24 h, 100 nL, profiling panel (AID 1138); settings: higher = more signal;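 also: A549 lung adenocarcinoma cells under basal conditions with no added stimulus; test concentration not given here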
Lefty1 = Lefty1 protein binding to printed compounds – biochemical, small-molecule microarray, 635/667 nm fluorescence, primary screen (AID 1139); settings: fluorescence 635/667, higher = more signal
[8] = system: wheat germ agglutinin (Triticum aestivum), Alexa647-labelled; test: Alexa647-WGA lectin binding to printed small molecules – biochemical, small-molecule microarray, 635/667 nm fluorescence, artefact control for SMM control-protein annotation, profiling panel (AID 1140); settings: WGA-A647 binding, 635 nm fluorescence, higher = more signal;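 also: score merges 667 nm feature emission with signal to noise over triplicate slides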
[9] = target: Luciferin 4-monooxygenase (Photinus pyralis) (UniProt P08659); test: inhibition of purified Photinus pyralis luciferase – biochemical, luminescence, purified enzyme, 2006 set, primary screen (AID 1141); settings: purified firefly luciferase, SteadyGlo luminescence, 30 min; higher = more signal, called active from +8 up or from −8 down;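 also: cell-free assay with purified firefly luciferase at 100 ng per well in PBS; test concentration not given here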
[10] = system: Wnt5a (protein binding on small-molecule microarray); test: small molecules binding Wnt5a protein – biophysical, small-molecule microarray, 635/667 nm fluorescence, primary screen (AID 1142); settings: 635 nm fluorescence, higher = more signal;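 also: fluorescence read at 667 nm with signal to noise per printed feature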
[11] = ATP-based viability of Huh7 replicon cells – cell-based, CellTiter-Glo luminescence, basal, 48 h, cytotoxicity control for HCV replication inhibitor project, primary screen (AID 1143); settings: higher = more signal, called active from +8 up or from −8 down;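 also: Huh7 hepatoma cells carrying a hepatitis C replication reporter with no stimulus; test concentration not given here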
[12] = Pseudomonas biofilm growth suppression – PAO1 strain, BacTiter-Glo luminescence, LB-PBS, primary screen (AID 1144); settings: P. aeruginosa PAO1 biofilm, 12 h, higher = more signal
[13] = basal CRE-LacZ reporter activity in PC12 – cell-based, unstimulated, primary screen (AID 1145); settings: no forskolin, luminescence, 4.5 h, higher = more signal, called active from +8 up or from −8 down
[14] = forskolin-driven CRE-LacZ activity in PC12 – cell-based, CRE-LacZ reporter, forskolin-stimulated, primary screen (AID 1146); settings: luminescence, 4.5 h, higher = more signal, called active from +8 up or from −8 down;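 also: PC12 cells with 6xCRE LacZ reporter stimulated by forskolin 10 µM; beta-galactosidase reporter signal reflecting CREB driven transcription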
[15] = target: Streptavidin (Streptomyces avidinii) (UniProt P22629); test: compounds binding control protein streptavidin – biophysical, small-molecule microarray, 635/667 nm fluorescence, artefact control for SMM compound annotation, primary screen (AID 1147); settings: higher = more signal;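 also: signal reflects streptavidin binding to arrayed compounds as a control protein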
[16] = probe aInhba binding on compound microarray – biochemical, small-molecule microarray, 635/667 nm fluorescence, primary screen (AID 1148); settings: higher = more signal;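 also: score merges 667nm spot fluorescence with signal-to-noise for antibody binding to printed compounds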
Torsin-1A (Homo sapiens) [17] = target: Torsin-1A (Homo sapiens) (UniProt O14656); test: TOR1A wild-type binding on microarray – cell lysate, small-molecule microarray, lysate, 635/667 nm, primary screen (AID 1149); settings: COS7 hTOR1A-WT lysate, 635 nm fluorescence, higher = more signal
Torsin-1A (Homo sapiens) [18] = target: Torsin-1A (Homo sapiens) (UniProt O14656); test: torsin A mutant lysate binding on microarrays – cell lysate, small-molecule microarray, COS7 lysate, 635/667 nm fluorescence, primary screen (AID 1150); settings: COS7 hTOR1A mutant lysate, 635 nm fluorescence, higher = more signal;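 also: score pools 667 nm emission and signal to noise measuring lysate protein binding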
[19] = system: Sonic hedgehog protein (Shh); test: Sonic hedgehog microarray binding compounds – biochemical, small-molecule microarray, 635/667 nm fluorescence, primary screen (AID 1151); settings: 635 nm fluorescence, higher = more signal;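 also: Shh protein binding to compounds spotted on small-molecule microarray slides; score combines spot fluorescence intensity with signal-to-noise across triplicate slides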

Sequence of Focal adhesion kinase 1 (Homo sapiens) (Q05397 whole entry, looked up): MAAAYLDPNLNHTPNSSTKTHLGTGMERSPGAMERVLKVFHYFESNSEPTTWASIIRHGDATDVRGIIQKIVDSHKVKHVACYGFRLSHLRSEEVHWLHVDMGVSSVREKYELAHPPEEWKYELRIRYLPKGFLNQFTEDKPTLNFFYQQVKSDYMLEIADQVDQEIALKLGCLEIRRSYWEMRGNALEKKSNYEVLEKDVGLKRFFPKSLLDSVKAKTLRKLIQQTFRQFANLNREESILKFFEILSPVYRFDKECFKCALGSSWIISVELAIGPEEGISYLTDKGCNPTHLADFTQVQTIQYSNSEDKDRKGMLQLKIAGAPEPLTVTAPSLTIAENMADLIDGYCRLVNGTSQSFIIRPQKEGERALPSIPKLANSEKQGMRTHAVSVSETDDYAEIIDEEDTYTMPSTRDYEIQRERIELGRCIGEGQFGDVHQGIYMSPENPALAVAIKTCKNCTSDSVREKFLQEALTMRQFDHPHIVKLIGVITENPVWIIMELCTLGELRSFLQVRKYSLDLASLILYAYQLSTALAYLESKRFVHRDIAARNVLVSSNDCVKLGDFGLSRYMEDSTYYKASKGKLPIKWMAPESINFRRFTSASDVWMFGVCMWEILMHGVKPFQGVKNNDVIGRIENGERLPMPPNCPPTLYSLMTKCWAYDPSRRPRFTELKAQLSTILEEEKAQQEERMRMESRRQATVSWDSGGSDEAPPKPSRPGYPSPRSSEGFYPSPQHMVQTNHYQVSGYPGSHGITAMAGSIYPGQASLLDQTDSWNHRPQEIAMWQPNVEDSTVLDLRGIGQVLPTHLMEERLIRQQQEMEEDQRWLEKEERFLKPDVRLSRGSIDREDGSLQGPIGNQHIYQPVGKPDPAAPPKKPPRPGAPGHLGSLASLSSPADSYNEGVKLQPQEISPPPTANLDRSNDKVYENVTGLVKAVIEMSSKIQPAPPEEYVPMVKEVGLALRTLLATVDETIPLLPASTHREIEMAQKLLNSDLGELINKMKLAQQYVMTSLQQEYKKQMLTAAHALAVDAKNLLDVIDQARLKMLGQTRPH
Sequence of Streptavidin (Streptomyces avidinii) (P22629 whole entry, looked up): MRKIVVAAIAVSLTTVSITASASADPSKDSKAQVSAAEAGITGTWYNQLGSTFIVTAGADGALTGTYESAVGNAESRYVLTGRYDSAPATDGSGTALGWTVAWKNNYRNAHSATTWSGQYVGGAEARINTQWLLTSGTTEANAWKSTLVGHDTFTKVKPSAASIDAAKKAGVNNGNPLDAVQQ
Sequence of Luciferin 4-monooxygenase (Photinus pyralis) (P08659 whole entry, looked up): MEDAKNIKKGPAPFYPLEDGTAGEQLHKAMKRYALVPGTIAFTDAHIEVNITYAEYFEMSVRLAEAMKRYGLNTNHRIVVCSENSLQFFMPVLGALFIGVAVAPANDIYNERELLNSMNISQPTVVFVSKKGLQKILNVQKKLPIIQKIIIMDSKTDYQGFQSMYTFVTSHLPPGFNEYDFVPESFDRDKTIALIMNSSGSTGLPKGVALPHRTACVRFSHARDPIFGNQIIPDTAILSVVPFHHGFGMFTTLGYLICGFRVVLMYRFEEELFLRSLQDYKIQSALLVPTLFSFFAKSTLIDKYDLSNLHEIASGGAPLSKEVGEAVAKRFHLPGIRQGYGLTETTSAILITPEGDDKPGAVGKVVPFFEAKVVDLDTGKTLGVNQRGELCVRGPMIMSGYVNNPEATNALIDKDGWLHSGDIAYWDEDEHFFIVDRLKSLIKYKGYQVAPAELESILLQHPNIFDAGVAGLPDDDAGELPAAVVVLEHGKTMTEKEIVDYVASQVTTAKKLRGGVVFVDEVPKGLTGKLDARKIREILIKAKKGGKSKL
Sequence of Fibroblast growth factor 2 (Homo sapiens) (P09038 whole entry, looked up): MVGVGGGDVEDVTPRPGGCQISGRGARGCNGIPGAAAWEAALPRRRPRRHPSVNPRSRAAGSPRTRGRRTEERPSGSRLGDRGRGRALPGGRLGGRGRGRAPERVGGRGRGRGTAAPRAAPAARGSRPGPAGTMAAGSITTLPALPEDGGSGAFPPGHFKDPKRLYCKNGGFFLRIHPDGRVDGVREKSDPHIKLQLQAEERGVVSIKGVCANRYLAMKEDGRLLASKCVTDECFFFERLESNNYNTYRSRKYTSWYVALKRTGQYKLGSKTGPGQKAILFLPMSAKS
Sequence of Torsin-1A (Homo sapiens) (O14656 whole entry, looked up): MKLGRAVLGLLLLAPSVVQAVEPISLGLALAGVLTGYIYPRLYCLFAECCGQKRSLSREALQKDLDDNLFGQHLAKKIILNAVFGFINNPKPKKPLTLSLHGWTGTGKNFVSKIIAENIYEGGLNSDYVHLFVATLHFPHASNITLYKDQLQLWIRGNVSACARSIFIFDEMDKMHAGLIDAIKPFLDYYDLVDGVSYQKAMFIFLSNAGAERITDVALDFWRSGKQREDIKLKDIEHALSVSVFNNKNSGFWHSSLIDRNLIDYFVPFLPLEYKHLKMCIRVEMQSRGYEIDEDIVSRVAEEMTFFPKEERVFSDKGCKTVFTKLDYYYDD
Sequence of Follistatin (Homo sapiens) (P19883 whole entry, looked up): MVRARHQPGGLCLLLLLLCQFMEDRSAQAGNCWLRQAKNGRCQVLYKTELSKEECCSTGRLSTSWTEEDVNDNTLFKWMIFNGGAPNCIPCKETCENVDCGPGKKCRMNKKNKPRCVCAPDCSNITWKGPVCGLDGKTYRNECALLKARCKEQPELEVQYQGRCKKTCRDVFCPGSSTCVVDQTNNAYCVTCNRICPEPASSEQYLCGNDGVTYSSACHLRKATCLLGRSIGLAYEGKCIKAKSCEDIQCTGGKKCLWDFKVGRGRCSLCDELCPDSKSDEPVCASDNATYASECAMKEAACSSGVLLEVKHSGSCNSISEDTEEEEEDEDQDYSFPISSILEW

Row | SMILES | composite z-score [1] | composite z-score [2] | composite z-score [3] | composite z-score [4] | composite z-score [5] | composite z-score [6] | z-score [7] | composite z-score (Lefty1) | composite z-score [8] | z-score [9] | composite z-score [10] | z-score [11] | z-score [12] | z-score [13] | z-score [14] | composite z-score [15] | composite z-score [16] | composite z-score (Torsin-1A (Homo sapiens) [17]) | composite z-score (Torsin-1A (Homo sapiens) [18]) | composite z-score [19]
1 | CCN(CC)c1ccc(N2CC=CC34O[C@@H]5/C=C\CCCOC(=O)C5[C@H]3C(=O)N(CCO)[C@@H]4C2=O)cc1 (stereo not given in full) | 0.449 | -0.57 | -0.724 | -0.837 | -0.654 | -1.03 | -0.73 | -0.2 | -0.875 | -0.312 (inactive) | -0.6 | -0.117 (inactive) | 0.0243 (inactive) | 0.601 (inactive) | -0.462 (inactive) | -0.79 | -0.219 | -1.53 | -0.705 | 0.0512
2 | COc1cc2c(cc1O)C=[N+](Cc1cccc(OC(F)(F)F)c1)CC2 | -0.131 | -0.566 | 0.185 | -0.636 | 0.318 | -0.0744 | 2 | -0.285 | 1.01 | -0.847 (inactive) | -0.141 | -2.11 (inactive) | -0.28 (inactive) | -0.401 (inactive) | -0.583 (inactive) | -0.535 | -0.127 | 0.955 | 0.284 | -0.0245
3 | COCCOC(=O)N1C(=O)[C@@]2(c3cc(C#CCCO)ccc31)[C@H](C(=O)N1CCc3cc(OC)c(OC)cc3C1)[C@H]1C(=O)O[C@H](c3ccccc3)[C@H](c3ccccc3)N1[C@@H]2c1ccc(O)cc1 | 1.89 | 1.22 | 0.831 | 0.904 | 0.949 | 0.622 | 0.188 | 0.791 | 0.393 | -0.407 (inactive) | 0.304 | -0.173 (inactive) | -0.14 (inactive) | -0.815 (inactive) | -0.742 (inactive) | 0.25 | 0.132 | 0.73 | 0.538 | 0.918
4 | C=CCN1C(=O)[C@@]2(O[C@@H](CCO)[C@H]([Si](C)(C)c3ccc(OC)cc3)[C@H]2C)c2cc(NC(=O)c3ccc(OC)cc3)ccc21 | 0.919 | 0.563 | -0.0376 | 0.259 | 1.38 | 1.2 | 2.81 | 0.763 | 0.458 | -1.26 (inactive) | 0.157 | -6.5 (inactive) | -0.39 (inactive) | 10.6 (active) | -1.6 (inactive) | 0.15 | -0.0221 | 0.214 | 0.373 | 1.64
5 | COc1ccc(C(O)C2C=CC3C(=O)N(c4ccccc4)C(=O)C3N2Nc2ccccc2F)cc1OCc1ccccc1 (stereo not given) | 0.981 | 1.22 | 1.37 | 0.991 | 0.634 | -0.179 | 0.383 | -0.454 | 1.18 | -0.237 (inactive) | 0.353 | 0.0131 (inactive) | -0.547 (inactive) | -0.143 (inactive) | -0.269 (inactive) | 1.47 | 1.14 | 0.281 | 0.671 | -0.876
